# Experimental data taken from the supplement of paper PMC10849652.
# About 7,900 targets were measured; listed, in parts, are those with a hit and a random draw of the rest. About 0.6% of all pairs of compound and target were hits. Values without a mark were called inactive.
# Tests used:
# Test in all cases: log2 fold change, soluble protein after heating vs DMSO (PISA); higher = thermal stabilisation; K562 cells, 10 uM, 30 min; active = over 0.2 and 3.5 SD of the protein, either way, in both replicates (recomputed)
# [1] = compound: C1COCCN1CCN2C3=CC=CC=C3N=C2NC(=O)C4=CC(=CC=C4)[N+](=O)[O-] [IRAK-1-4 Inhibitor I]
# Summary of the method: (§1)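 K562 cells at 2×10^6 cells/mL were given 10 μM compound for 30 min. Aliquots then went through 3 min of heating across 48°C-58°C, were pooled, and were extracted in PBS with 0.5% NP-40 at 4°C, and the supernatant after 21,000xg for 90 min was quantified by TMTpro 16plex LC-MS/MS with channel sums equalised. Thermal stability relative to control samples, from duplicates, is given as log2 fold change.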
# [2] = compound: C=CC(=O)N1CCC[C@@H](n2nc(-c3ccc(Oc4ccccc4)cc3)c3c(N)ncnc32)C1 [ibrutinib]
# Summary of the method: as §1
# [3] = compound: CC(=O)c1cnc2ccc(-c3cc(Cl)c(O)c(Cl)c3)nc2c1N[C@H]1CC[C@H](CN(C)C)CC1
# Summary of the method: as §1
# [4] = compound: CC(C)(C)Cn1c(N)nc2ccc(-c3[nH]c(C(C)(C)C)nc3-c3ccc(F)cc3)nc21 [ralimetinib]
# Summary of the method: as §1
# [5] = compound: CC(C)(O)CC(=O)NCCn1ccc2ncnc(Nc3ccc(Oc4cccc(C(F)(F)F)c4)c(Cl)c3)c21
# Summary of the method: as §1
# [6] = compound: CC(C)C1=C2N=C(C=C(N2N=C1)NCC3=CC=CC=C3)NCCCCCCN
# Summary of the method: as §1
# [7] = compound: CC(C)C[C@@H](C=O)NC(=O)[C@H](CC(C)C)NC(=O)[C@H](CC(C)C)NC(=O)OCc1ccccc1
# Summary of the method: as §1
# [8] = compound: CC(C)N(C[C@H]1O[C@@H](n2cnc3c(N)ncnc32)[C@H](O)[C@@H]1O)[C@H]1C[C@@H](CCc2nc3cc(C(C)(C)C)ccc3[nH]2)C1 [pinometostat]
# Summary of the method: as §1
# [9] = compound: CC1=C(C(CC(=O)N1)C2=CC=C(C=C2)C(F)(F)F)C(=O)NC3=C(C=C4C(=C3)C=NN4)F
# Summary of the method: as §1
# [10] = compound: CC1=C(C2=C(C=C1)C(=O)C3=CC=CC=C3N2CCCN)C
# Summary of the method: as §1
# [11] = compound: CC1=C(C=C(C=C1)NC(=O)C2=CC(=CC=C2)C(C)(C)C#N)NC3=CC4=C(C=C3)N=CN(C4=O)C
# Summary of the method: as §1
# [12] = compound: CC1=C(C=C(C=C1)NC(=O)C2=CC(=CC=C2)N(C)C)NC(=O)C3=CC=C(C=C3)O
# Summary of the method: as §1
# [13] = compound: CC1=CC=C(C=C1)SC2=C3C=C(SC3=CN=C2)C(=O)N
# Summary of the method: as §1
# [14] = compound: CC1=NC(=CC=C1)C2=C(N=C(N2)C(C)(C)C)C3=CC4=NC=CN=C4C=C3
# Summary of the method: as §1
# [15] = compound: CCCCN(Cc1ccc(C(=O)NO)cc1)C(=O)Nc1ccccc1 [Nexturastat A]
# Summary of the method: as §1
# [16] = compound: CCCS(=O)(=O)Nc1ccc(F)c(C(=O)c2c[nH]c3ncc(-c4ccc(Cl)cc4)cc23)c1F [vemurafenib]
# Summary of the method: as §1
# [17] = compound: CCCS(=O)(=O)Nc1ccc(F)c(C(=O)c2c[nH]c3ncc(Cl)cc23)c1F
# Summary of the method: as §1
# [18] = compound: CCCc1cc(C)[nH]c(=O)c1CNC(=O)c1cc(-c2ccnc(N3CCN(C)CC3)c2)cc2c1cnn2C(C)C
# Summary of the method: as §1
# [19] = compound: CCN(CC)Cc1ccc2cc(COC(=O)Nc3ccc(C(=O)NO)cc3)ccc2c1 [givinostat]
# Summary of the method: as §1
# [20] = compound: CCN(CCCOc1ccc2c(Nc3cc(CC(=O)Nc4cccc(F)c4)[nH]n3)ncnc2c1)CCOP(=O)(O)O [barasertib]
# Summary of the method: as §1
# UniProt Q8IY95, sequence (Q8IY95 whole entry, looked up): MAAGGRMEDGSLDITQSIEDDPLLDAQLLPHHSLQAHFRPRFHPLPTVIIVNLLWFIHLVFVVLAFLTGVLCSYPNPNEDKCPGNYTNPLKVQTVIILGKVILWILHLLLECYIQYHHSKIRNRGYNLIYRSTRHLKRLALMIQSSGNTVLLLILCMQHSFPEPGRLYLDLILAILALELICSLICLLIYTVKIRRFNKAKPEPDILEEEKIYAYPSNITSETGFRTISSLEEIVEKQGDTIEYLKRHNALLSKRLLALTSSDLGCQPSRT
# UniProt P43897, sequence (P43897 whole entry, looked up): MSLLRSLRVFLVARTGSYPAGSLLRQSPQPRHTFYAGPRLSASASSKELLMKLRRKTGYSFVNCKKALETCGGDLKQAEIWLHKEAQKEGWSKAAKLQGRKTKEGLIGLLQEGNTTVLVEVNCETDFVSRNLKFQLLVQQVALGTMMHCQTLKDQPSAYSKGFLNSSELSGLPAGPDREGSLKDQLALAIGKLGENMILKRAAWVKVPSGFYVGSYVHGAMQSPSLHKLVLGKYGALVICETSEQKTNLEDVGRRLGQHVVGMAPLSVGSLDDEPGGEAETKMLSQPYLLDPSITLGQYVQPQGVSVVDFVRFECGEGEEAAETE
# UniProt Q13263, sequence (Q13263 whole entry, looked up): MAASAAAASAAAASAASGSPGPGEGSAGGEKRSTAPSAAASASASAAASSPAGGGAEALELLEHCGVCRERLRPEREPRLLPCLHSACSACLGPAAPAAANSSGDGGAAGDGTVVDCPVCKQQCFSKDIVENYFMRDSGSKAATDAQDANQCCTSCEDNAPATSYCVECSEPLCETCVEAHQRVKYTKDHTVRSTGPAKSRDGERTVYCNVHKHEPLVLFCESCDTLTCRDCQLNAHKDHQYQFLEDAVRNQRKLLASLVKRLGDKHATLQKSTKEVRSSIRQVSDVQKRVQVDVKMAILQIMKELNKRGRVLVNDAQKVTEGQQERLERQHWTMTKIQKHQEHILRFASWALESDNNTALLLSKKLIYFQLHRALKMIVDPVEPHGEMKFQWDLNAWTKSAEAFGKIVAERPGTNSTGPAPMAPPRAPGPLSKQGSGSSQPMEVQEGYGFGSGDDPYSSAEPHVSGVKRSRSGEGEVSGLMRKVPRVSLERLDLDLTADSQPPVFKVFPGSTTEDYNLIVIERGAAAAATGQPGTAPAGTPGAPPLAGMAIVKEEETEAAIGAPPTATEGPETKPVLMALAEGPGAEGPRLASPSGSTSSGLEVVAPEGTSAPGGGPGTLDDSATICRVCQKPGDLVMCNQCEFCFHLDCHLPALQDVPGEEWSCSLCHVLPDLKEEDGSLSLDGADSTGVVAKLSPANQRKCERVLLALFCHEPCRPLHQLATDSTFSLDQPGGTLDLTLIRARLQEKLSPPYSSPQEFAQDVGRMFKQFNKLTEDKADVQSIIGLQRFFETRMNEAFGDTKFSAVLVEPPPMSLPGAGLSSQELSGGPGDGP
# UniProt Q86UV5, sequence (Q86UV5 whole entry, looked up): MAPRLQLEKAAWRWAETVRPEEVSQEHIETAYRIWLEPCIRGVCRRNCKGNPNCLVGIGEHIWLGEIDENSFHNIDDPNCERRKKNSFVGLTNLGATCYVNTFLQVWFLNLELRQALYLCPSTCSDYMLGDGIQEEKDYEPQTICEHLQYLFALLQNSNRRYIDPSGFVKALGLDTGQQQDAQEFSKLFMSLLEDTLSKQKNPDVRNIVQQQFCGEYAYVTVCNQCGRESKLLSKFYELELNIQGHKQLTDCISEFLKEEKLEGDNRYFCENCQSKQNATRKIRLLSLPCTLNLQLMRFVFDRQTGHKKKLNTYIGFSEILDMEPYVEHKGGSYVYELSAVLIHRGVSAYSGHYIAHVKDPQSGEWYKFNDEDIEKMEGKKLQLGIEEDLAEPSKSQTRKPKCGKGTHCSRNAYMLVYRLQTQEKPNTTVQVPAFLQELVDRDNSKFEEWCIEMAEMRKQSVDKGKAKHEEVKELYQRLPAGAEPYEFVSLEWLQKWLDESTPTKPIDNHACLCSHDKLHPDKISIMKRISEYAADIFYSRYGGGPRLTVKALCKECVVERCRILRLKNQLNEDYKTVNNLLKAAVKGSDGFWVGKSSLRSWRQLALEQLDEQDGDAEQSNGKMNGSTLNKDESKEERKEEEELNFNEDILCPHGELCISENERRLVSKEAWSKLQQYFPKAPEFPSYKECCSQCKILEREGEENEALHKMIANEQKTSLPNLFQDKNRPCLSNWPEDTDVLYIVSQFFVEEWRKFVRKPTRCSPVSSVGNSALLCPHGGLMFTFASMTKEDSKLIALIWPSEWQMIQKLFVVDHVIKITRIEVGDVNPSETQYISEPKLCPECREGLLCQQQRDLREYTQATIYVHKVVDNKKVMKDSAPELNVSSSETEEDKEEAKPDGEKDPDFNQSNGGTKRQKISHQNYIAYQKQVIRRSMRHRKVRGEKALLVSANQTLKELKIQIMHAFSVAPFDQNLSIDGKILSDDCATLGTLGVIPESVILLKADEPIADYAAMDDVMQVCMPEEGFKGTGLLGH
# UniProt A5PLN9, sequence (A5PLN9 whole entry, looked up): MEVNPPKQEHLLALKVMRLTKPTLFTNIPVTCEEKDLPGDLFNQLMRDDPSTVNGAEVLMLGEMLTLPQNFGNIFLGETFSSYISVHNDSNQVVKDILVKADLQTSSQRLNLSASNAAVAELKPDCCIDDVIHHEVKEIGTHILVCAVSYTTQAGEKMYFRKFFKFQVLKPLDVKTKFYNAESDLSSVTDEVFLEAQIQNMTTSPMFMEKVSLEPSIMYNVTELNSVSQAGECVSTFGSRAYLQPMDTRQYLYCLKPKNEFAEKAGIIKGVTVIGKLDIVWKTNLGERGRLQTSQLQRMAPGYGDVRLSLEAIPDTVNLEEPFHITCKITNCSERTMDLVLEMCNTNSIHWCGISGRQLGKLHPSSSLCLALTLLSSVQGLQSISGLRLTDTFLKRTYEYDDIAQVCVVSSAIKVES
# UniProt Q96QU8, sequence (Q96QU8 whole entry, looked up): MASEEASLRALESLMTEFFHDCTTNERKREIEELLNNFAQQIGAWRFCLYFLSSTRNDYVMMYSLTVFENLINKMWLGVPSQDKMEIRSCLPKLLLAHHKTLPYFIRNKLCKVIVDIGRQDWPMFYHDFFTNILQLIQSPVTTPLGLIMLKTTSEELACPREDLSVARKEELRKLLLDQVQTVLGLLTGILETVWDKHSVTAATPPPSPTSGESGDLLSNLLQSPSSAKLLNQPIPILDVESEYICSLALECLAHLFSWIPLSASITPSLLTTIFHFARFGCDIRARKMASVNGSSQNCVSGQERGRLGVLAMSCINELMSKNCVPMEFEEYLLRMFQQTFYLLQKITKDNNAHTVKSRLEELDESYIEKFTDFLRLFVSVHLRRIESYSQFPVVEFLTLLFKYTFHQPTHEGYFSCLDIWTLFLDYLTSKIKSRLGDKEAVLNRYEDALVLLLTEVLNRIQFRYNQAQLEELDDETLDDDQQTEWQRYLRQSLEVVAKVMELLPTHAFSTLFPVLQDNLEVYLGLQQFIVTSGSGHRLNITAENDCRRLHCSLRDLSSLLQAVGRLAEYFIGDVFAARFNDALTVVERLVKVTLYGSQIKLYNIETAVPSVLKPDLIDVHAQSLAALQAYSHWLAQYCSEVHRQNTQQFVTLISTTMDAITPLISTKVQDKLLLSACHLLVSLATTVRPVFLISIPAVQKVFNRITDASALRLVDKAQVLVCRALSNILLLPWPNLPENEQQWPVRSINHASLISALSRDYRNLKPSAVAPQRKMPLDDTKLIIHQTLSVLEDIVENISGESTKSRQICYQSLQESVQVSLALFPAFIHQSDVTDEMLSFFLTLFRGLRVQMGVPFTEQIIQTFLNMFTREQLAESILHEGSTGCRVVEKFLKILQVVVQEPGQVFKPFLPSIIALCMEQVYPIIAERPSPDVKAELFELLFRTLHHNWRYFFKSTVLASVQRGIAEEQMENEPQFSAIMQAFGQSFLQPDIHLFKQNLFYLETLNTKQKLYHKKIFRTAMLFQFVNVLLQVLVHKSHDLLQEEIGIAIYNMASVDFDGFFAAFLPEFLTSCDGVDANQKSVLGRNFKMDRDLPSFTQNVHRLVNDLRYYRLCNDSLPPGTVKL
# UniProt Q9UGM6, sequence (Q9UGM6 whole entry, looked up): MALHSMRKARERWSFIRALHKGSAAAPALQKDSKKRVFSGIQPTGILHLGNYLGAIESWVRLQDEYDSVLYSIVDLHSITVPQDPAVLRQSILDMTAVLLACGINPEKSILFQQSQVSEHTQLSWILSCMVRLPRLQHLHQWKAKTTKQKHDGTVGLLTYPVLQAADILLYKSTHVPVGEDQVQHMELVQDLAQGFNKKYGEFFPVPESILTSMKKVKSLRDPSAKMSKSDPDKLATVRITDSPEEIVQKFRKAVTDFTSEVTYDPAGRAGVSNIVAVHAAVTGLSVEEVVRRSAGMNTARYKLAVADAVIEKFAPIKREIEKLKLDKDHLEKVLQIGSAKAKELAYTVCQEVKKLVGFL
# UniProt Q9BUB7, sequence (Q9BUB7 whole entry, looked up): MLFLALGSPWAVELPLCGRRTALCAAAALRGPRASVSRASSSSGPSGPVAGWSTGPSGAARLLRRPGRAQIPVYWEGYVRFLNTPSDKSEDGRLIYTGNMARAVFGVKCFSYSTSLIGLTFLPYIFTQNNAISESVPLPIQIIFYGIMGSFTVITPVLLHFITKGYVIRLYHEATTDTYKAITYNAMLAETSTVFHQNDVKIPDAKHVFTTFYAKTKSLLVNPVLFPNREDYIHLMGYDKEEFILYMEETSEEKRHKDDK
# UniProt Q9P0T7, sequence (Q9P0T7 whole entry, looked up): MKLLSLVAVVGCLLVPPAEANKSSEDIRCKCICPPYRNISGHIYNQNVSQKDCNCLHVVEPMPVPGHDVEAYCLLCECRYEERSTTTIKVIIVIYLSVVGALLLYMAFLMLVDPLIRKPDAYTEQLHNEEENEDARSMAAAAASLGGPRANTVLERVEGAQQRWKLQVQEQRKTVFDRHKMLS
Target,log2 fold change [1],log2 fold change [2],log2 fold change [3],log2 fold change [4],log2 fold change [5],log2 fold change [6],log2 fold change [7],log2 fold change [8],log2 fold change [9],log2 fold change [10],log2 fold change [11],log2 fold change [12],log2 fold change [13],log2 fold change [14],log2 fold change [15],log2 fold change [16],log2 fold change [17],log2 fold change [18],log2 fold change [19],log2 fold change [20]
TRIM28 (UniProt Q13263),-0.008,-0.033,0.052,-0.003,-0.035,-0.087,0.018,-0.056,-0.002,-0.152,0.013,-0.049,0.013,0.041,-0.059,0.078,0.075,0.012,0.039,0.04
VPS13B (UniProt Q7Z7G8),0.05,-0.013,-0.016,-0.042,-0.06,-0.241 (active),0.121,0.007,0.03,0.015,0.02,-0.028,0.06,0.057,-0.011,0.008,-0.011,-0.008,0.002,0.002
TPR (UniProt P12270),0.03,-0.048,0.247,0.058,0.121,0.091,0.024,-0.001,-0.045,-0.122,-0.001,0.023,-0.069,-0.047,-0.048,0.031,0.012,0.003,-0.08,0
TRAPPC13 isoform 5 (UniProt A5PLN9),-0.06,-0.047,-0.121,-0.048,-0.093,-0.014,0.026,0.033,-0.06,-0.047,0.022,0.008,0.006,0.043,0.024,0.074,0.113,0.095,0.025,0.002
XPO6 (UniProt Q96QU8),-0.131,0.246,-0.038,0.083,0.434 (active),-0.189,-0.023,0.646 (active),-0.08,0.067,0.008,-0.221,0.041,-0.369,0.767 (active),0.082,0.13,0.028,0.068,-0.003
TUBAL3 (UniProt A6NHL2),-0.046,-0.005,-0.039,-0.044,-0.047,0.003,-0.102,-0.108,0.11,-0.094,0.152,-0.062,0.005,0.094,-0.106,0.121,-0.033,-0.207,0.006,-0.028
WARS2 (UniProt Q9UGM6),-0.016,-0.075,-0.031,-0.017,-0.144,-0.204,0.016,-0.053,-0.026,-0.004,-0.03,0.032,0.018,0.074,-0.128,0.048,0.136,0.042,-0.026,0.012
TMEM9 (UniProt Q9P0T7),0.076,0.039,0.012,-0.003,-0.07,-0.211,0.064,-0.042,0.067,-0.013,-0.024,-0.041,0.057,-0.008,0,0.028,0.091,-0.062,0.039,0.019
UBE2J1 (UniProt Q9Y385),-0.447,0.013,-0.077,-0.02,-0.106,-0.284,0.188,0.096,0.101,-0.047,-0.133,-0.016,0.107,0.04,-0.077,-0.087,-0.071,-0.262,0.098,-0.047
TSFM (UniProt P43897),-0.065,-0.134,-0.067,0.011,-0.254,0.069,-0.058,-0.08,-0.066,0.258,0.253,-0.167,0.021,0.11,-0.057,0.08,0.034,0.181,0.041,0.075
UBR2 (UniProt Q8IWV8),0.002,-0.102,-0.11,0.029,-0.086,-0.058,0.351 (active),0.137,-0.01,0.076,0.079,-0.08,0.048,-0.03,0.078,0.029,0.037,-0.038,0.192,0.046
TMEM192 (UniProt Q8IY95),0.047,-0.014,-0.012,0.025,0.004,-0.481 (active),0.029,0.051,-0.004,-0.019,0.013,-0.032,0.026,-0.028,0.004,-0.006,-0.026,-0.014,-0.038,-0.005
TMEM70 (UniProt Q9BUB7),0.07,0.068,-0.034,-0.044,-0.095,0.13,0.028,0.019,-0.034,0.086,0.006,0.051,0.051,0.005,-0.012,-0.011,0.029,-0.053,-0.164,0.047
WDR61 (UniProt Q9GZS3),0.037,-0.015,-0.057,-0.049,0.008,-0.016,-0.009,0.028,0.013,0.004,-0.026,0.024,0.001,-0.027,-0.035,-0.072,-0.115,-0.02,0.026,0.038
USP48 isoform 8 (UniProt Q86UV5),-0.09,-0.071,-0.014,0.046,-0.207,-0.278,0.052,0.008,0.003,-0.101,0.128,-0.094,-0.054,0.119,-0.006,0.162,0.142,0.103,0.144,0.14
VPS35L (UniProt Q7Z3J2),-0.012,-0.006,-0.028,0.05,-0.097,-0.046,0.036,0.043,-0.013,0.024,0.024,-0.031,-0.052,-0.022,0.05,0.003,0.049,0.086,0.03,0.07
